Our source for the survival values is PubChem BioAssay AID463173 (ICCB-Longwood Screening Facility, Harvard Medical School, 2010).

Hit rate of the full screen: of about 52,000 compounds, about 4,300 (8.3%) were called active. Rule as the data show it: active = survival mostly below about 52% (no sharp cut-off); inactive = mostly above about 56%. Many of the other results were omitted from the sample, so actives are more common in it than they were.

For the experiment, the system named is DeltatarO mutant. The experiment can be described thus: growth inhibition of S. aureus wild type versus tarO mutant, primary screen, teichoic acid synthesis inhibitors, RN4220, OD600 (AID 463173). The note with it: OD600, 18 h, stronger effect = lower value, screened at 18.75 µg/mL (by protocol).
As to `Cc1ccc(O)c(NC(=O)COCc2cc(-c3ccco3)on2)c1`, the survival is 95% (inactive).
The figure for `COc1ccc(-n2c(CNc3ccccc3Cl)nnc2SCC(N)=O)cc1` is 86% (inactive).
To `CCOc1ccc(CNC(=O)c2ccc3c(c2)c(C)c(C)n3Cc2ccc(Cl)cc2)cc1` belongs 67% (inactive).
The figure for `Cc1ccc(/C=C/c2onc(C)c2S(=O)(=O)N2CCC(C(=O)N3CCN(c4cc(C)ccc4C)CC3)CC2)cc1` is 87% (inactive).
Regarding `Cc1nc2ccc(NC(=O)C3CCCCC3)cc2c(=O)n1Cc1ccccc1`, the survival was 63% (inactive).
To `CCOC(=O)c1c(NC(=O)/C=C/c2ccc(OCC)cc2)sc(C)c1C` belongs 50% (inactive).
Take `Cc1cc(NC(=O)C2CCCN(S(=O)(=O)c3cn(C)cn3)C2)ccc1Br` (centres undefined): the survival was 102% (inactive).
To `COc1ccc(OCc2nc(-c3ccc(OC)c(OC)c3)no2)cc1` belongs 61% (inactive); to `COc1ccc(CNc2oc(COc3cccc(C)c3)nc2C#N)cc1`, 40% (active).
The figure for `CCOC(=O)c1c(NC(=O)Cn2nnc3ccccc32)sc2c1CCC(C)C2` (centres undefined) is 64% (inactive).
The figure for `Cc1ccc(CCNC(=O)c2ccc3c(c2)N(Cc2ccccc2F)C(=O)c2ccccc2S3=O)cc1` (centres undefined) is 69% (inactive); for `CCOC(=O)c1c(NC(=O)c2cc(C(C)C)on2)sc(C)c1C` it is 49% (inactive); for `c1cc(CNC2CCCCC2)co1` it is 72% (inactive).
Consider `COc1cc(NC(=O)C2CCN(c3nc4ccccc4nc3C(F)(F)F)CC2)cc(OC)c1`, for which the survival was 101% (inactive).
On to `Cn1c2c(c(=O)n(C)c1=O)C(c1ccccc1[N+](=O)[O-])CC(=O)N2` (centres undefined), for which the survival is 93% (inactive).
The figure for `COc1ccc(OCc2nc3ccccc3n2C(C)c2ccccc2)cc1` (centres undefined) is -15% (active).
To `CCC(C)Nc1nc(OC(C(F)(F)F)C(F)(F)F)nc(N(CC)CC)n1` (centres undefined) belongs 80% (inactive); to `Cc1noc(-c2ccc(-c3noc(-c4ccccc4)n3)cc2)n1`, -4% (active).
The figure for `Cn1cc(S(=O)(=O)N2CCCC2)cc1C(=O)N1CCN(c2cccc(Cl)c2)CC1` is 73% (inactive); for `Cc1ccccc1-c1nc(SCC(=O)NCc2ccco2)c2c(=O)n(C)c(=O)n(C)c2n1` it is 71% (inactive); for `O=C(c1ccccc1)N1CCCCC1CCN1CCCCC1` (centres undefined) it is 70% (inactive).
Take `COc1ccc(CNC(=O)c2ccc3nc(CCc4ccccc4)oc3c2)cc1OC`: the survival is 79% (inactive).
Consider `O=C(Nc1ccccc1C(F)(F)F)C1(S(=O)(=O)c2ccc(Cl)cc2)CC1`, for which the survival was 84% (active).
The figure for `Cc1cc(=O)oc2cc(OCC(=O)NCc3ccco3)ccc12` is 74% (inactive).
The figure for `O=C(O)c1cccc(N=NN2CCOCC2)c1` is 80% (inactive); for `CCOc1ccc(OCCOCCn2c(-c3ccc(Cl)cc3)nc3ccccc3c2=O)cc1` it is 26% (active); for `Cc1ccc(-n2nc(C)c3c(C)c(CCC(=O)NCc4ccc(Cl)cc4)c(C)nc32)cc1` it is 89% (inactive).
The figure for `COc1cc(CN2CCN(S(=O)(=O)c3ccccc3)CC2)cc(OC)c1O` is 57% (inactive); for `CCOC(=O)CSc1nc2c([nH]c3ccccc32)c(=O)n1-c1ccc(OCC)cc1` it is 99% (inactive); for `CN1C(=O)C2(c3ccccc31)N(c1ccccc1)C(=O)CS2(=O)=O` (centres undefined) it is 91% (inactive).
Turning to `COc1ccc(Br)cc1CNC(=O)c1cnc2sc(N3CCCC3)nn2c1=O`, the survival is 98% (inactive).
The figure for `Cc1cccc(CNC(=O)Cn2c(-c3cccs3)cc3ccccc32)c1` is 116% (inactive); for `COc1ccc(CCNc2nc3c(c(=O)n(C)c(=O)n3C)n2Cc2ccccc2Cl)cc1OC` it is 75% (inactive); for `O=S(=O)(c1ccc(Br)cc1)c1nc(-c2cccs2)oc1SCc1ccccc1F` it is 66% (inactive).
The figure for `Cc1ccc(Cl)cc1NC(=O)COCc1cc(-c2ccco2)on1` is 83% (inactive); for `CC(C)COc1ccc(C(=O)N2CCC(c3nc4ccccc4s3)CC2)cc1` it is 17% (active); for `CCOC(=O)c1c(NC(=O)c2ccc(OC)c(OC)c2)sc2c1CCCCC2` it is 58% (inactive).
To `Cc1cc(C)n(C2CC(=O)N(N(C)C)C2=O)n1` (centres undefined) belongs 92% (inactive).
Take `Cc1cc(C)cc(NC(=O)Cc2noc3ccccc23)c1`: the survival is 54% (active).
The figure for `Cc1c(NC(=O)c2ccc(-c3ccc(F)cc3)o2)cccc1-c1nc2ncccc2o1` is 55% (inactive).
The figure for `CCCNC(=O)N(C)c1ncnnc1NC` is 98% (inactive); for `COc1ccc(C(=O)Oc2c(Sc3ccc(C)cc3)c(C)nn2C(C)(C)C)cc1OC` it is 115% (inactive).
The figure for `O=S(=O)(NC1CCc2ccccc21)c1ccc(S(=O)(=O)N2CCCC2)cc1` (centres undefined) is 82% (inactive).
For the molecule `CCOc1ccc(C(=O)Nc2ccc3oc(-c4cccc5ccccc45)nc3c2)cc1`, the survival is 60% (active).
The figure for `O=C(CN1C(=O)CCn2nc(-c3ccccc3)cc21)NCc1ccccc1` is 106% (inactive); for `CCc1ccccc1NC(=O)N1CCOc2ccccc21` it is 106% (inactive); for `Cc1cccc(CNC(=O)C2CCN(c3nn4cc(-c5ccc(F)cc5)nc4s3)CC2)c1` it is 47% (active).
To `Cc1nnc2c3ccccc3nc(Nc3ccc(F)cc3Cl)n12` belongs 83% (inactive); to `CC1=C(C(=O)Nc2cccc(C(F)(F)F)c2)C(c2ccccn2)n2ncnc2N1` (centres undefined), 102% (inactive).
The figure for `O=C(CSc1nc2ccsc2c(=O)n1Cc1ccccc1F)NCc1ccccc1` is 122% (inactive); for `Cc1c(Cl)cccc1NC(=O)c1cc(-c2cccc(Cl)c2)on1` it is 61% (inactive); for `COc1ccc(CN(Cc2ccco2)c2cnc(S(C)(=O)=O)nc2C(=O)Nc2ccc(C)c(Cl)c2)cc1` it is 47% (inactive).
Turning to `Cc1ccc(NC(=O)Cn2c(=O)ccc3cc(S(=O)(=O)N4CCC(C)CC4)ccc32)cc1Cl`, the survival is 74% (inactive).
Regarding `COc1ccc(N2CCN(CC(O)COc3ccc(C)cc3C)CC2)cc1` (centres undefined), the survival was 98% (inactive).
As to `CC1CCN(S(=O)(=O)c2nnc(NC(=O)c3cccc(F)c3)s2)CC1`, the survival is 31% (active).
To `Cc1c(Cl)cccc1N1CC(c2nc3ccccc3n2Cc2ccccc2F)CC1=O` (centres undefined) belongs 41% (inactive); to `CCOc1ccc(N2CC(NC(=O)C3CCCCC3)CC2=O)cc1` (centres undefined), 75% (inactive).
Turning to `COc1ccc(CNC(=O)c2cnc(N(C)C)nc2)cc1`, the survival was 73% (inactive).
The figure for `O=C(c1cc2cc3ccc(Cl)cc3nc2o1)N1CCN(c2cccc(Cl)c2)CC1` is 46% (active); for `CSc1ccc(-c2ccc3c(c2)OCCO3)nn1` it is 91% (inactive); for `Cc1ccc(CNC(=O)C2CCN(c3nn4cc(-c5ccc(F)cc5)nc4s3)CC2)cc1` it is 87% (inactive).
In the case of `Cc1ccc(-c2cc(C(=O)N3CCN(S(=O)(=O)c4ccc(Br)s4)CC3)[nH]n2)cc1C`, the survival was 83% (inactive).
The figure for `Cc1ccccc1OCC(=O)NCC(c1ccc(Cl)cc1)N1CCCCC1` (centres undefined) is 66% (inactive); for `Cc1ccc(C)c(NC(=O)Cn2cc(S(=O)(=O)c3ccc(F)cc3)c(=O)c3cc(F)ccc32)c1` it is 87% (inactive).
The figure for `Cc1cc(C)c(Nc2nn3c(=O)c4cc5c(cc4nc3s2)OCO5)c(C)c1` is 51% (inactive); for `Cc1ccccc1C(=O)N1CCN(CCc2ccccn2)CC1` it is 49% (inactive); for `CC(C)CC(=O)n1nc(-c2cccnc2)nc1NCc1ccc(F)cc1` it is 89% (inactive).
The figure for `COCCn1nnnc1C(c1ccc2ncccc2c1)N1CCc2ccccc21` (centres undefined) is 98% (inactive); for `CC(=O)Nc1ccc(S(=O)(=O)NCC2CCC(C(=O)NCc3ccccc3)CC2)cc1` (centres undefined) it is 71% (inactive).
On to `Cc1cc(Br)ccc1NC(=O)CCS(=O)(=O)c1cccc2nonc12`, for which the survival was 83% (inactive).
Take `COc1cccc(N2CCN(C(=O)c3nn(C)c4c3CSc3ccc(C)cc3-4)CC2)c1`: the survival was 117% (inactive).
For the molecule `NC(=O)Cn1c(-c2nonc2N)nc2ccccc21`, the survival is 62% (active).
For `CCOC(=O)c1cnc2c(C)c(Cl)ccc2c1NCCc1ccccc1`, the survival was -3% (active).
To `Cc1ccc(S(=O)(=O)N2CC=C(c3ccc(F)cc3)CC2)cc1` belongs 87% (inactive); to `CCCc1cc(=O)oc2cc(C)c3c(C(C)(C)C)coc3c12`, 88% (inactive); to `Cc1ccc2c(c1)CC(C)N2S(=O)(=O)c1nnc(NC(=O)c2ccccc2F)s1` (centres undefined), 9% (active).
The figure for `Cn1cc(S(=O)(=O)N2CCCCCC2)cc1C(=O)Nc1ccccc1F` is 88% (inactive).
The figure for `COc1ccccc1Nc1nc(-c2ccccc2F)nc2ccccc12` is 73% (inactive); for `COc1cc(Cl)c(C)cc1NC(=O)c1cc(S(=O)(=O)N2CCCC2)ccc1F` it is 37% (active).
Consider `COc1cc(NC(=O)Cn2c(=O)n(CC3CCCO3)c(=O)c3cc(OC)c(OC)cc32)cc(OC)c1` (centres undefined), for which the survival is 94% (inactive).
The figure for `Oc1ccc(Br)cc1C1CC(c2ccccc2)=NC(c2ccco2)N1` (centres undefined) is 1% (active).
To `COc1ccc(CCCc2n[nH]c(=S)o2)c(C)c1` belongs 94% (inactive); to `CCOC(=O)C1CCN(C(c2ccc(C)cc2)c2c(O)cc(C)n(CCOC)c2=O)CC1` (centres undefined), 76% (inactive); to `O=C(COc1ccccc1)Nc1sc2c(c1C(=O)Nc1ccccc1)CCCCC2`, 85% (inactive).
The figure for `O=C(O)CCn1cnc2sc3c(c2c1=O)CCCC3` is 105% (inactive); for `CCn1c(=O)cc(OCC(=O)Nc2cc(Cl)c(OC)cc2OC)c2ccccc21` it is 69% (inactive); for `Cc1nc2cc(-c3cccc(F)c3)nn2c(C)c1CCC(=O)N1CCN(c2ccc(F)cc2)CC1` it is 56% (inactive).
Turning to `COc1cccc(-c2nc3c(C#N)c[nH]n3c2NC2CCCCC2)c1`, the survival was 72% (inactive).
To `O=C(NCCc1ccccc1)c1cc2sccc2n1Cc1ccc(F)cc1` belongs 72% (inactive).
